This passage reports growth inhibition results from PubChem BioAssay (NCI).

The panel holds about 79,000 compounds, 15% with a hit somewhere; the sample as a whole holds those more often. A number with no mark means an inactive call. Activity calls are given as the source filed them. No stated cut-off is given here; in the data, active means growth inhibition above about 70%; inactive means the rest.

The nature of test [1]: NCI Yeast Anticancer Drug Screen. Data for the rad50 strain (AID 155).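 Further: 0% = growth of vehicle-only cultures of the same strain.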 The following applies: S. cerevisiae rad50 strain growth inhibition; at 50.0 µM; active compounds read high. In short, it runs like this:
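Yeast carrying a defined DNA repair defect were exposed to test compounds, and growth was compared with vehicle-treated controls to give percent inhibition.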

Test [2] is described as follows: NCI Yeast Anticancer Drug Screen. Data for the mec2-1 strain (AID 157). The following applies: S. cerevisiae mec2-1 strain, at 50.0 µM, active compounds read high. In short, it runs like this: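 Mutant yeast (mec2-1) grown with compound; growth inhibition relative to vehicle control reported.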
Test [3] in a line: NCI Yeast Anticancer Drug Screen. Data for the sgs1 mgt1 strain (AID 161).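 Further: 0% = growth of cultures given vehicle only.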 The settings on record: S. cerevisiae sgs1 mgt1 strain, at 50.0 µM, active compounds read high. In short, it runs like this: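 Percent growth inhibition was derived by comparing compound-exposed mutant yeast with vehicle-exposed cultures. The strain carries alterations in DNA damage repair.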
The nature of test [4]: NCI Yeast Anticancer Drug Screen. Data for the cln2 rad14 strain (AID 165).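 Further: 0% = growth equal to vehicle treated cultures.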 The following applies: S. cerevisiae cln2 rad14 strain, at 50.0 µM, active compounds read high. In short, it runs like this:
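Readout is yeast growth inhibition versus vehicle-treated controls, using a strain with cln2 and rad14 alterations exposed to compound.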

Test [5] can be described thus: NCI Yeast Anticancer Drug Screen. Data for the bub3 strain (AID 167). The following applies: S. cerevisiae bub3 mutant strain, at 50.0 µM, active compounds read high. In short, it runs like this: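 Compounds were applied to a genetically altered yeast strain carrying a cell-cycle control defect. Growth inhibition was scored against vehicle-treated controls.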
A short description of test [6]: NCI Yeast Anticancer Drug Screen. Data for the mlh1 rad18 strain (AID 175). The following applies: S. cerevisiae mlh1 rad18 strain growth inhibition; at 50.0 µM; active compounds read high. The method, boiled down: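 Genetically defined yeast (DNA repair-deficient) exposed to compounds; growth inhibition determined relative to vehicle.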

Consider `CN(C)C(=O)c1cc2ccccc2[nH]1`, for which the growth inhibition in test [1] was 28.9%; in test [2], 16.4%; in test [3] it was 6.7%; in test [4], 12.8%; in test [5] it was 3.75%; in test [6] it was 20.2%.

As to `OCC1OC(n2cnc3[nH]cnc(=S)c32)C(O)C1O` (stereo not drawn), the growth inhibition in test [1] is 4.3%; in test [2], 14.2%; in test [3], 0.35%; in test [4], 1.05%; in test [5] it was -6.35%; in test [6], 14.7%.

With `O=C1N(O)C2(C=CCCC2)/C(=N/O)C12CCCCC2` (stereo not drawn), the growth inhibition was -8.5% in test [1]; -2.3% in test [2]; -0.9% in test [3]; 11.4% in test [4]; 11.4% in test [5]; 12.1% in test [6].

Turning to `CCOC(=O)c1c(SC(=O)c2ccc(OC)cc2)n(-c2ccccc2)c(=S)n(-c2ccccc2)c1=O`, the growth inhibition in test [1] was 16.2%; in test [2], 0.75%; in test [3], 3.75%; in test [4] it was 8.55%; in test [5], 16.8%; in test [6] it was 12.8%.

For the compound `CCCCCCCCCCCCCCCC(=O)O` (tested in a mixture with another compound), the growth inhibition in test [1] was 7.65%; in test [2], -1.5%; in test [3], -18.2%; in test [4] it was 33.8%; in test [5], 12.1%; in test [6], -11.4%.

`CC(C)CC(NC(=O)C(CS)NC(=O)CN1C(=O)CCC1=O)C(N)=O` (stereo not drawn): the growth inhibition in test [1] was 15.1%; in test [2], -2.5%; in test [3], 4.65%; in test [4], -17.1%; in test [5], 13.3%; in test [6], 19.8%.

For the compound `CSc1ccc(C2OC(=O)c3ccccc32)c2ccccc12` (stereo not drawn), the growth inhibition was 20.4% in test [1]; -11.6% in test [2]; 21.2% in test [3]; 8.25% in test [4]; -14.8% in test [5]; 5.1% in test [6].

Turning to `O=C1CC(N2C(=O)C3C4CCC(O4)C3C2=O)C(=O)N1` (stereo not drawn), the growth inhibition in test [1] was 2.45%; in test [2], 18.2%; in test [3] it was 1.3%; in test [4], -0.6%; in test [5], 7.95%; in test [6], 6.45%.

For the compound `CC(=O)Nc1ccc(OCc2ccccc2)cc1[N+](=O)[O-]`, the growth inhibition is 20.5% in test [1]; -11.9% in test [2]; 9.75% in test [3]; 10.2% in test [4]; 6.85% in test [5]; 28.2% in test [6].

Take `N#CC(c1ccc(O)cc1)N1CCN(C(C#N)c2ccc(O)cc2)CC1` (stereo not drawn): the growth inhibition in test [1] was -1.5%; in test [2], 1%; in test [3], -33.2%; in test [4] it was -26.8%; in test [5], -25.2%; in test [6] it was -43.4%.

`CC(Sc1ccccn1)C(=O)c1ccccc1` (stereo not drawn): the growth inhibition in test [1] is -1.55%; in test [2] it was -6.75%; in test [3], -4.05%; in test [4] it was -52.5%; in test [5], -9.05%; in test [6], 1.2%.

Regarding `CC(C)(C)c1cc(C(=O)O)ccc1C(=O)O`, the growth inhibition in test [1] was -4.2%; in test [2] it was 12.1%; in test [3] it was -2.75%; in test [4], -4.2%; in test [5], -26.4%; in test [6] it was -8.15%.

For `CCCC(CCc1ccccc1)C(=O)NC(N)=O` (stereo not drawn), the growth inhibition in test [1] is 4.5%; in test [2], -5.6%; in test [3] it was 1.45%; in test [4] it was 2.55%; in test [5] it was 42.7%; in test [6], 1.4%.

As for `COc1ccc(CCN2C(=O)C(=O)N(c3ccc(Cl)c(Cl)c3)C2=O)cc1OC`, the growth inhibition in test [1] was 3.05%; in test [2], -0.25%; in test [3], 11.5%; in test [4] it was 14.3%; in test [5], -4.35%; in test [6] it was 13%.

For the compound `Clc1ccc(CSc2cnnc(Cl)c2SCc2ccc(Cl)cc2)cc1`, the growth inhibition in test [1] is 8.1%; in test [2], -4.5%; in test [3], 8.2%; in test [4], 22.8%; in test [5] it was -2.15%; in test [6], 3.05%.

Turning to `O=c1cc(N2CCOCC2)n2c(ccc3ccccc32)n1`, the growth inhibition in test [1] was -17.9%; in test [2] it was -2.4%; in test [3] it was -10.4%; in test [4] it was 13.2%; in test [5], 22%; in test [6] it was -2.6%.

As for `O=C(CC(O)(C(F)(F)F)C(F)(F)F)c1cccc(S(=O)(=O)N2CCOCC2)c1`, the growth inhibition in test [1] was 7.05%; in test [2] it was 5.9%; in test [3], 8.5%; in test [4], 8.05%; in test [5], 0.6%; in test [6] it was 22.8%.

Take `CC(O)C(=O)N(CCO)CCO` (stereo not drawn): the growth inhibition in test [1] is -5.4%; in test [2], -21.9%; in test [3], -13.4%; in test [4], -35.8%; in test [5], 3.5%; in test [6], 10.3%.

`COc1ccc(C(O)C2CC(=O)NN=C2C)cc1OC` (stereo not drawn): the growth inhibition in test [1] was 8.05%; in test [2] it was -0.85%; in test [3] it was -3.3%; in test [4] it was 6.7%; in test [5] it was 8.7%; in test [6], -1.7%.

Take `c1ccc(-c2nnn(-n3nnc(-c4ccccc4)n3)n2)cc1`: the growth inhibition in test [1] was -13%; in test [2], 12.3%; in test [3], 10.9%; in test [4] it was -5.55%; in test [5] it was 1.3%; in test [6] it was 25.5%.

Consider `C/C(N=NC(=S)N1CCC(C)CC1)=C1\C=CC=CN1O`, for which the growth inhibition is 97.3% (active) in test [1]; 91.5% (active) in test [2]; 95.9% (active) in test [3]; 87.2% (active) in test [4]; 48% in test [5]; 98.3% (active) in test [6].

For the compound `C#CCN(Cc1ccc2nc(-c3ccccc3)c(Cl)nc2c1)c1ccc(Cl)c(Cl)c1`, the growth inhibition in test [1] is -15.2%; in test [2], -6.4%; in test [3], -2.25%; in test [4], -37.5%; in test [5], -16.4%; in test [6] it was -18.2%.

Turning to `CCOC(=O)c1[nH]c(COC(C)=O)c2c1CCCCCCCCCC2`, the growth inhibition in test [1] is -6.1%; in test [2], -9.75%; in test [3], 6.05%; in test [4], 41.2%; in test [5], 5%; in test [6] it was -12.3%.

As to `COc1ccc2cc3n(c2c1)CCc1cc(OC)c(OC)cc1-3`, the growth inhibition is 13.6% in test [1]; -10.8% in test [2]; 5.9% in test [3]; 23.9% in test [4]; 3% in test [5]; 14.2% in test [6].

As to `NC(=O)C(=CNC(=S)Nc1cccc(C(F)(F)F)c1)C(N)=O`, the growth inhibition is -45% in test [1]; -44.5% in test [2]; -14.8% in test [3]; 16.4% in test [4]; 5.5% in test [5]; -56% in test [6].

With `O=C(Nc1nc2ncn(CCI)c2c(=O)[nH]1)c1ccccc1`, the growth inhibition in test [1] is -8.3%; in test [2] it was 6.55%; in test [3] it was 6.1%; in test [4] it was -1.4%; in test [5] it was 6.7%; in test [6] it was -14.3%.

On to `O=C(/C=C/c1ccccc1)N/N=C/c1ccncc1`, for which the growth inhibition in test [1] is 5.2%; in test [2], 24.9%; in test [3] it was 1.6%; in test [4], -9.2%; in test [5], -0.45%; in test [6] it was 11.3%.

As for `Cn1nc(-c2ccccc2)c(N=[N+]=[N-])cc1=O`, the growth inhibition was -18.1% in test [1]; 14.6% in test [2]; -41.3% in test [3]; -11.9% in test [4]; -10.9% in test [5]; -34.6% in test [6].

In the case of `CCC(C)SC1=NC(N)=NC2=NC=NC21` (stereo not drawn), the growth inhibition is -11.6% in test [1]; -2.85% in test [2]; -9.3% in test [3]; -21.8% in test [4]; 6.05% in test [5]; 4.25% in test [6].

For the compound `O=[N+]([O-])c1ccc(SC2=NCCCN2C2CCCCC2)c(Cl)c1`, the growth inhibition is -0.1% in test [1]; -13.9% in test [2]; 12.8% in test [3]; 13.8% in test [4]; 12.6% in test [5]; -9% in test [6].

Turning to `O=c1c(Cc2ccccc2)c(O)cc2n1CCC2`, the growth inhibition in test [1] is -14.5%; in test [2], -14.4%; in test [3] it was -10.7%; in test [4] it was 8.75%; in test [5], -5.25%; in test [6], -10.9%.

With `NC(=O)N/N=C1\CC2CC1C1CCCC21` (stereo not drawn), the growth inhibition was 8.05% in test [1]; 5.35% in test [2]; -1.75% in test [3]; -0.5% in test [4]; -8.9% in test [5]; 15.3% in test [6].

Consider `CN(C)S(=O)(=O)c1ccc(NC(=O)OC2CCCC2)cc1`, for which the growth inhibition in test [1] was 12.9%; in test [2], 3.7%; in test [3], 6.8%; in test [4] it was 33.2%; in test [5] it was 24.6%; in test [6], 0.35%.

Turning to `CC(=O)Nc1ccc(Cc2ccc(O)cc2)cc1`, the growth inhibition was 1.55% in test [1]; 6.65% in test [2]; -3.75% in test [3]; -31.1% in test [4]; -3.55% in test [5]; -1.45% in test [6].

`O=C(O)C1SCCS1`: the growth inhibition was 15.4% in test [1]; 14.7% in test [2]; 19.1% in test [3]; 21.8% in test [4]; 22.1% in test [5]; 12.8% in test [6].

Turning to `CCOC(=O)C(C(C)=O)C(c1ccc(N(C)C)cc1)c1ccc(N(C)C)cc1` (stereo not drawn), the growth inhibition is 4% in test [1]; -4.35% in test [2]; -6.6% in test [3]; -2.4% in test [4]; 3.95% in test [5]; -3.4% in test [6].

Consider `CN(C)c1cccc(/C=C(\C#N)c2ccccc2)c1`, for which the growth inhibition in test [1] was 2.85%; in test [2], 13.8%; in test [3], 35.5%; in test [4] it was 28.8%; in test [5] it was 54.1%; in test [6], 15.2%.

As for `CCCCC(CCCC)(C(=O)NC)c1ccccc1`, the growth inhibition was 3.85% in test [1]; 6.65% in test [2]; -4.5% in test [3]; -14.2% in test [4]; 17.1% in test [5]; -23.5% in test [6].
